Measurements as given in the antibiotic and cytotoxicity screens of Wong et al. (2023).
About 3,300 (8.5%) of roughly 39,000 compounds were called active. The sample holds actives, similar compounds and a random draw of the others, so the mix is not that of the screen.

Test system: HepG2
Experiment: cytotoxicity call (relative viability < 0.9)
Conditions: 10 µM

SMILES	cytotoxicity call
C=CCNC(=O)[C@H]1[C@@H]2C(=O)O[C@@H](c3ccccc3)[C@@H](c3ccccc3)N2[C@@H](c2ccccc2OCCO)[C@]12C(=O)Nc1ccc(C#CC3=CCCCC3)cc12	inactive
O=C(NO)c1ccc(-c2cn(CC(=O)N3CCOCC3)nn2)s1	inactive
COc1ccc(CN(C)C[C@@H]2Oc3c(NC(=O)c4ccc(-c5nccs5)cc4)cccc3C(=O)N([C@H](C)CO)C[C@H]2C)cc1	active
O=C(C[C@H]1C=C[C@@H](NS(=O)(=O)c2ccccc2)[C@H](CO)O1)NCc1ccncn1	inactive
C[C@H]1CN([C@@H](C)CO)C(=O)c2cccc(NS(=O)(=O)c3cn(C)cn3)c2O[C@H]1CN(C)Cc1ccc2c(c1)OCO2	inactive
C[C@H](O)C#Cc1ccc2c(c1)O[C@@H](CN(C)C(=O)c1ccncc1)[C@H](C)CN([C@@H](C)CO)S2(=O)=O	inactive
O=C1c2ccccc2[C@](Cc2ccccc2I)(C(=O)NCc2ccccc2)[C@H](c2ccc(CO)cc2)N1Cc1ccccc1C(F)(F)F	inactive
C[C@@H]1CN([C@H](C)CO)C(=O)c2cc(NS(=O)(=O)c3cccs3)ccc2O[C@@H]1CN(C)Cc1ccc(-c2ccccc2)cc1	active
C[C@@H]1CN([C@H](C)CO)C(=O)c2c(c3ccccc3n2C)-c2ccccc2CO[C@H]1CN(C)Cc1ccc(Oc2ccccc2)cc1	inactive
Cc1noc(C)c1NC(=O)N(C)C[C@@H]1Oc2ccc(NC(=O)Nc3ccc(C(F)(F)F)cc3)cc2CC(=O)N([C@@H](C)CO)C[C@@H]1C	inactive
C[C@H]1CN([C@@H](C)CO)C(=O)c2cccc(NS(=O)(=O)c3ccc(Cl)cc3)c2O[C@H]1CN(C)Cc1ccc(Oc2ccccc2)cc1	inactive
C[C@@H]1CCCCO[C@@H](CN(C)C(=O)NC2CCCCC2)[C@@H](C)CN([C@@H](C)CO)C(=O)c2cc(NC(=O)Nc3ccc(F)cc3)ccc2O1	inactive
C[C@H](CO)N1C[C@H](C)[C@@H](CN(C)C(=O)CCC(F)(F)F)OCCCC[C@H](C)Oc2ccc(NC(=O)c3ccccc3)cc2C1=O	inactive
Cc1cccc(C)c1Nc1nc2c(C)cc(C)c(C)c2s1	inactive
C[C@@H]1CN([C@@H](C)CO)C(=O)CCCn2cc(nn2)CO[C@H]1CN(C)C(=O)Nc1ccnc(N2CCOCC2)c1	inactive
COc1ccc(CN(C)C[C@@H]2OCCCC[C@H](C)Oc3ccc(NC(=O)Nc4ccc5c(c4)OCO5)cc3C(=O)N([C@H](C)CO)C[C@H]2C)cc1	inactive
CN1CCN(C(=O)C[C@H]2CC[C@H](NC(=O)Cc3ccccn3)[C@@H](CO)O2)CC1	inactive
C[C@H]1CN([C@@H](C)CO)C(=O)c2cc(NS(=O)(=O)c3cccs3)ccc2O[C@@H]1CN(C)Cc1ccc(Oc2ccccc2)cc1	inactive
O=C(C[C@H]1CC[C@H](NS(=O)(=O)c2ccc(F)cc2)[C@@H](CO)O1)NCc1ccc(Cl)c(Cl)c1	inactive
C[C@H](CO)N1C[C@H](C)[C@H](CN(C)C(=O)Nc2ccc(C(F)(F)F)cc2)Oc2c(NC(=O)NC3CCCCC3)cccc2C1=O	active
Cc1noc(C)c1S(=O)(=O)N(C)C[C@H]1Oc2ccc(NS(=O)(=O)c3ccc(Cl)cc3)cc2CC(=O)N([C@H](C)CO)C[C@H]1C	inactive

SMILES	cytotoxicity call
C[C@H](CO)N1C[C@H](C)[C@H](CN(C)Cc2ccc(C(=O)Nc3ccccc3N)cc2)Oc2c(NC(=O)Nc3cccc4ccccc34)cccc2C1=O	active
COCC(=O)NCc1cc(=O)n2c(n1)CN(c1ncccn1)CCC2	inactive
COc1ccc(S(=O)(=O)N(C)C[C@@H]2Oc3ccc(NS(=O)(=O)c4ccc(F)cc4)cc3CC(=O)N([C@@H](C)CO)C[C@@H]2C)cc1	inactive
C[C@@H](O)[C@H](N)C(=O)O	active
C[C@@H]1CN([C@@H](C)CO)C(=O)c2cc(NS(=O)(=O)c3ccc(F)cc3)ccc2O[C@@H](C)CCCCO[C@H]1CN(C)C(=O)Nc1ccccc1	inactive
COc1cc2c(NC3CCN(C(C)C)CC3)nc(N3CCC(F)(F)CC3)nc2cc1OCCCN1CCCC1	active
COc1ccc(C(=O)Nc2ccc3c(c2)C(=O)N(C)[C@@H]2CC[C@@H](CC(=O)NCC4CC4)O[C@@H]2CO3)cc1	inactive
Nc1nnc(C(F)(F)F)[nH]1	inactive
Cc1ccc(S(=O)(=O)Nc2ccc3c(c2)CC(=O)N([C@H](C)CO)C[C@H](C)[C@H](CN(C)S(=O)(=O)c2cccs2)O3)cc1	inactive
O=c1[nH]c(=O)c2[nH]c(=O)[nH]c2[nH]1	inactive
CC(CC(=O)C1OC1(C)C)C1C(=O)CC2(C)C3=CCC4C(C)(C)C(OC5OCC(O)C(O)C5O)CCC45CC35C(O)CC12C (stereo not given)	active
Cc1ccc(S(=O)(=O)Nc2ccc3c(c2)CC(=O)N([C@@H](C)CO)C[C@@H](C)[C@@H](CN(C)S(=O)(=O)c2cn(C)cn2)O3)cc1	inactive
C=CCC[C@@H](Cc1ccc(F)cc1)C(=O)OC[C@@H](Cc1c[nH]c2ccccc12)NC(=O)[C@H](CC=C)CC(=O)N[C@@H](CO)Cc1ccccc1	inactive
O=C(CCCCC(=O)N/N=C/[C@H](O)[C@@H](O)[C@H](O)[C@H](O)CO[C@H]1O[C@H](CO)[C@H](O)[C@H](O)[C@H]1O)NO	inactive
CC(=O)N(C)C[C@H]1Oc2ncc(C#C[C@@H](C)O)cc2C(=O)N([C@H](C)CO)C[C@@H]1C	inactive
COc1ccc2c3c([nH]c2c1)[C@@H](CO)N(C[C@]13CN(Cc2nccs2)C1)S(=O)(=O)c1ccc(cc1)C	inactive
COc1ccc(NC(=O)N(C)C[C@@H]2Oc3c(NC(=O)C4CCOCC4)cccc3C(=O)N([C@H](C)CO)C[C@@H]2C)cc1	inactive
C[C@H]1CN([C@@H](C)CO)C(=O)Cc2cc(NS(=O)(=O)c3ccccc3)ccc2O[C@H]1CN(C)Cc1ccc(Cl)c(Cl)c1	inactive
COc1cc2nc(N3CCN(C(=O)c4ccco4)CC3)nc(N)c2cc1OC.Cl	active
C[C@H](CO)N1C[C@H](C)[C@@H](CN(C)S(=O)(=O)c2cn(C)cn2)Oc2c(NC(=O)CCCN(C)C)cccc2C1=O	inactive
CCOC(=O)[C@H]1C/C=C/C[C@H](C(=O)OCC)C(=O)O[C@H]2[C@@H](OC)O[C@H](CO)[C@@H](OC(=O)Nc3ccccc3)[C@@H]2OC1=O	inactive

SMILES	cytotoxicity call
C[C@H](CO)N1C[C@H](C)[C@@H](CN(C)Cc2ccc(-c3ccccc3)cc2)Oc2ccc(NC(=O)Nc3ccc(C(F)(F)F)cc3)cc2C1=O	inactive
CN1CCN(C(=O)C[C@H]2C=C[C@H](NS(=O)(=O)c3cccc(F)c3)[C@@H](CO)O2)CC1	inactive
C[C@@H]1CN([C@H](C)CO)C(=O)c2cc(NC(=O)Nc3ccc4c(c3)OCO4)ccc2O[C@@H](C)CCCCO[C@@H]1CN(C)S(=O)(=O)c1ccc(Cl)cc1	inactive
CC[C@@]1(O)C(=O)OCc2c1cc1n(c2=O)Cc2c-1nc1cc(F)c(C)c3c1c2[C@@H](N)CC3	active
C[C@@H]1CN([C@H](C)CO)C(=O)c2cc(NS(=O)(=O)c3cn(C)cn3)ccc2O[C@@H]1CN(C)C(=O)Nc1ccc(F)cc1	inactive
Cc1noc(C)c1S(=O)(=O)Nc1ccc2c(c1)C(=O)N([C@H](C)CO)C[C@H](C)[C@H](CN(C)S(=O)(=O)c1ccccc1)O2	inactive
Cc1ccc(S(=O)(=O)Nc2ccc3c(c2)C(=O)N([C@@H](C)CO)C[C@@H](C)[C@H](CN(C)Cc2ccc4c(c2)OCO4)OCCCC[C@@H](C)O3)cc1	inactive
COc1ccc(CN(C)C[C@H]2OCCCC[C@@H](C)Oc3ccc(NC(=O)Nc4ccc5c(c4)OCO5)cc3C(=O)N([C@@H](C)CO)C[C@@H]2C)cc1	inactive
C[C@@H]1CCCCO[C@H](CN(C)C(=O)NC2CCCCC2)[C@@H](C)CN([C@H](C)CO)C(=O)c2cc(NC(=O)Nc3ccc(F)cc3)ccc2O1	inactive
COc1ccc(NC(=O)Nc2ccc3c(c2)CC(=O)N([C@H](C)CO)C[C@@H](C)[C@@H](CN(C)Cc2ccc(-c4ccccc4)cc2)O3)cc1	active
CC(C)NC(=O)N(C)C[C@@H]1Oc2ccc(NC(=O)Cn3cnnn3)cc2C(=O)N([C@H](C)CO)C[C@@H]1C	inactive
CN(C)c1ccc(O)c2c1C[C@H]1C[C@H]3[C@H](N(C)C)C(=O)C(C(N)=O)=C(O)[C@@]3(O)C(=O)[C@H]1C2=O	inactive
CC(C)(C)[S@@](=O)N1Cc2cc(C(=O)NCc3ccc4c(c3)OCO4)nc(-c3cccc(-c4ccccc4)c3)c2[C@H]1CCO	inactive
C[C@H]1CN([C@@H](C)CO)C(=O)c2cccc(NC(=O)c3cnccn3)c2O[C@H]1CN(C)C(=O)Nc1ccccc1	inactive
NNC(=O)c1ccc2c(=O)[nH][nH]c(=O)c2c1	inactive
C[C@@H]1CN([C@@H](C)CO)C(=O)c2cc(NC(=O)Nc3ccc(C(F)(F)F)cc3)ccc2O[C@@H](C)CCCCO[C@@H]1CN(C)C	inactive
Cc1ccc(NC(=O)c2ccc(CN3CCN(C)CC3)cc2)cc1Nc1nccc(-c2cccnc2)n1	inactive
C[C@H]1CN([C@@H](C)CO)C(=O)c2cc(NC(=O)Cc3ccccc3)ccc2O[C@@H]1CN(C)S(=O)(=O)c1cn(C)cn1	inactive
O=C(C[C@@H]1CC[C@@H]2[C@H](COC[C@@H](O)CN2C(=O)Nc2ccc(Cl)cc2)O1)NC1Cc2ccccc2C1	active
COc1ccc2c3c(n(c2c1)C)[C@@H](CO)N(C[C@]13CCN(CC1)CC1CCOCC1)C(=O)Cc1ccccn1	inactive
C[C@H](CO)N1C[C@H](C)[C@H](CN(C)S(C)(=O)=O)OCCCC[C@H](C)Oc2ccc(NS(C)(=O)=O)cc2C1=O	inactive
